Screening results deposited in PubChem by National Center for Advancing Translational Sciences (NCATS).
HCV inh: inhibitors of hepatitis C virus infection; Huh7.5.1 HCVcc-Cre infection, luciferase reporter, 44 h; Potency, µM (doses to about 41.8 µM), for inactives: at the highest dose activity change, negative = inhibition, actives largely listed as inhibitors; hit rate 3.4% among 340,000; note: potency is the fitted concentration of half-maximal effect
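Seed cells (1,000/well) for 4 h; treat with compound and infect with HCVcc-Cre, moi about 0.5. Incubate 44 h, then detect luciferase activity.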
Sm TGR block: inhibitors of Schistosoma mansoni thioredoxin glutathione reductase; Q962Y6; purified TGR, DTNB reduction, TNB absorbance 405 nm; Potency, µM (top dose mostly 114 µM), for inactives: top-dose activity change, negative = inhibition, usual class: inhibitors; hit rate 3% among 360,000; note: potency is the fitted concentration of half-maximal effect; nearly all actives have a fitted effect of over 60% in size
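Kinetic colorimetric format: TGR-catalysed, NADPH-driven DTNB reduction monitored via TNB absorbance. Enzyme dispensed at 20 nM; compound exposure 15 min at room temperature before reaction start.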
Vaccinia Venus: vaccinia inhibition (Venus reporter). AID 720580. Vaccinia virus Venus reporter expression, fluorescence. hit rate 0.46% among 330,000. Potency, µM (highest dose often 36.5 µM), inactives show at the highest dose activity change, negative = inhibition, hits mostly inhibitors; calls by dose curve; tested in A549 cells; note: potency is the fitted concentration of half-maximal effect; nearly all actives have a fitted effect of over 30% in size
HCMV inh: inhibitors of human cytomegalovirus; HFF cells, HCMV-luciferase reporter, 72 h; hits give low values; activity change, negative = inhibition, % at 57.5 µM; hit rate 4.5% among 410,000; AID 1259415; in the data active = activity change below about -60%; inconclusive = no clear call, values can overlap the other calls; inactive = above about -39%
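Human foreskin fibroblasts infected with luciferase-reporter HCMV at MOI 1 PFU/cell, compounds at two doses. Luciferase measured 72 h post infection; normalized to buffer-only basal and Salinomycin (10uM) controls.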
FMDV inh: blocks foot and mouth disease virus | FMDV antiviral cell-based qHTS | Potency, µM (highest dose often 57.9 µM), inactives show at the highest dose activity change, negative = inhibition, hits mostly inhibitors | hit rate 1.2% among 410,000; calls by dose curve; tested in HEK293T cells; note: read-out not given here; potency is the fitted concentration of half-maximal effect; nearly all actives have a fitted effect of over 45% in size
VACV mCherry inh: inhibitors of vaccinia virus infection (mCherry reporter signal). hit rate 0.63% among 310,000. Potency, µM (titrated, usually from 36.5 µM), for inactives: at the top dose activity change, negative = inhibition, hits mostly inhibitors. Vaccinia virus mCherry reporter infection, fluorescence; calls by dose curve; tested in A549 cells; note: potency is the fitted concentration of half-maximal effect; nearly all actives have a fitted effect of over 35% in size
Starred values were filed as active, the others as inactive; i = inactive; ? = inconclusive; . = no result shown; [ ] = dose if it differs, or a comment. Shown are actives, neighbours in structure and some others; about 9.3% of the full set was active somewhere. Unless noted, calls come from the whole dose curve; as a rule, active = well fitted curve in the direction sought with a large enough effect; inconclusive = small, poorly fitted or top-dose-only effect, or another doubt; inactive = no such curve, though single readings can be large; an effect the other way counts as inactive or inconclusive. % is set by controls: 0 for no effect and ±100 for the full control effect.

SMILES	HCV inh	Sm TGR block	Vaccinia Venus	HCMV inh	FMDV inh	VACV mCherry inh
NC(=O)c1ccc(-n2nnnc2SCC(=O)c2ccc(O)c(O)c2)cc1	25%	-3%	-10%	-100*	-15%	i
O=C1C(Nc2cccc(O)c2)=C(N2CCCCC2)C(=O)c2ccccc21	2%	10µM*	-20%	-28	.	-1%
O=C(CCC(=O)N/N=C/c1c[nH]c2ccccc12)NCc1ccccc1	30%	-16%	-18%	64	-14%	i
Cc1cc(C)c(NC(=O)/C=C\C(=O)O)c([N+](=O)[O-])c1	5%	16µM*	-13%	5	8%	-15%
COc1ccc(OC)c(S(=O)(=O)N2CCC(C(=O)Nc3cccc(C(F)(F)F)c3)CC2)c1	?	-1%	?	?	25µM*	.
COc1cc(OC)cc(C(=O)NNC(=O)C2CSC3(C)CCC(=O)N23)c1 (configuration not stated)	-2%	-1%	.	-18	-11%	.
COc1ccc(NC(=O)CSc2c3c(nc4cc(Cl)ccc24)CCCC3)cc1OC	?	1%	-14%	55	?	-7%
c1ccc(Nc2scc(-c3ccccc3)[n+]2Cc2ccco2)cc1	?	40µM*	.	20	11%	.
Cc1nn(CCCC(=O)NCCc2ccccc2)c(=O)c2nccn12	19%	4%	11%	-98*	3%	15%
CCCN(CCC)c1nc2ccccc2n2c(C)nnc12	3.2µM*	7%	-24%	-21	-24%	-13%
COc1cccc(-c2cnc3c(NC=O)cc(-c4ccc(N(C)C)cc4)cn23)c1	.	.	-4%	7	0%	-2%
CCOc1ccccc1C(=O)N/N=C/c1coc2ccc(Cl)cc2c1=O	?	5%	-16%	-74*	-3%	i
CSc1cccc(NC(C)=O)c1	8%	8%	-3%	7	-10%	-16%
Cc1ccc(/C=C2\SC(=S)N(CCC(=O)NNC(=O)c3ccccc3O)C2=O)cc1	?	-1%	14%	?	-2%	i
O=C(CCl)N1N=C(c2cccs2)CC1c1ccco1 (configuration not stated)	?	2.5µM*	-21%	-97*	16µM*	?
Cn1c(=O)cc(OCC(=O)N2CCN(c3cccc(C(F)(F)F)c3)CC2)c2ccccc21	?	-19%	.	-11	-20%	.
O=C(CSc1nnc(-c2cccnc2)s1)Nc1ccnc2ccccc12	?	-8%	-30%	-92*	?	?
CCCCOP(=O)(c1ccc(N(C)C)cc1)C(O)c1c(Cl)cccc1Cl (configuration not stated)	3%	12%	-11%	-76*	71%	-19%
CC1O[C@@H](O[C@H]2C(Oc3cc(O)c4c(=O)cc(-c5ccc(O)cc5)oc4c3)OC(CO)C(O)C2O)C(O)C(O)C1O (some centres not stated)	.	.	-8%	.	-5%	-2%
Cc1cc(C)nc(/N=C(\N)Nc2ccccc2-c2ccccc2)n1	?	-5%	-30%	?	18µM*	?
Cc1nn(C)cc1CNC(=O)c1cccc(Cl)c1	21%	8%	.	19	-7%	.
C=CCOc1ccc(C[C@H](N)C(=O)NC[C@H]2O[C@@H](n3ccc(N)nc3=O)[C@H](O)[C@@H]2O)cc1	.	.	-19%	-17	-14%	-17%
Cc1ccc(S(=O)(=O)Cc2ccc(C(=O)NCCCN3CCCC3=O)o2)cc1	5%	20µM*	.	-10	7%	.
O=c1c2ccccc2nc(/C=C/c2ccc(O)cc2)n1CCc1ccccc1	13µM*	-11%	-18%	?	35µM*	?
CCCC(=O)Nc1sc(-c2ccccc2)c(-c2ccccc2)c1C(=O)O	15%	.	-23%	10	-25%	-30%
SMILES	HCV inh	Sm TGR block	Vaccinia Venus	HCMV inh	FMDV inh	VACV mCherry inh
CC(C)[C@H](NC(=O)[C@@H]1CSC2c3ccccc3C(=O)N21)C(=O)NCc1ccco1 (some centres not stated)	-7%	45µM*	-7%	-20	1%	-15%
Cc1ccc2c(CNCCc3ccc(Cl)cc3)c(C(=O)O)n(Cc3ccc(F)cc3)c2c1	.	-2%	-15%	-106*	-17%	-13%
Cc1ccc(Cn2nnc(C(=O)Nc3cc(C)ccc3C)c2N)cc1	15%	-25%	.	-11	0%	.
CCCCn1c(SCC(=O)N2CCCCC2)nc2cc(S(N)(=O)=O)ccc21	18%	20%[11.4 µM]	.	29	4%	.
CCC1=[N+](CC(=O)c2ccc(C)cc2)CCn2cccc21	9%	.	-7%	3	51%	-3%
CCN(CC)C(=O)CC(c1ccccc1)c1ccco1 (configuration not stated)	-22%	?	.	20	0%	.
O=C(c1ccncc1)c1ccc(N2CCN(C3CC(=O)N(Cc4ccccc4)C3=O)CC2)cc1 (configuration not stated)	?	-9%	?	-63*	16µM*	.
Cc1c(NC(=O)c2cc(-c3cccc(O)c3)on2)c(=O)n(-c2ccccc2)n1C	.	-22%	-5%	-17	10%	0%
COc1ccc(C(=O)Nc2cc(C(C)C)c(O)c(S(=O)(=O)c3ccc(OC)cc3)c2C)cc1	.	-1%	-16%	-104*	61%	-11%
CCOC(=O)c1cccc(NS(=O)(=O)c2ccc(-c3cnc(C4CC4)o3)cc2)c1	.	4%	-16%	13	-1%	-27%
O=C1C(Cl)=C(N2CCOCC2)C(=O)N1c1cccc(Cl)c1	6%	?	2%	-1	-12%	-17%
CC1Cn2c(nc3sc4c(c3c2=O)CCC4)N1CCO (configuration not stated)	-11%	9%	.	32	11%	.
CN(Cc1c(F)cccc1Cl)C(=O)c1cccc(S(=O)(=O)N2CCN(Cc3ccccc3)CC2)c1	?	.	.	1	-23%	.
COc1ccc(C(=O)N2CCCc3ccccc32)cc1	?	3%	.	11	8%	.
O=C(NCCc1ccc(Cl)cc1)C(=O)NCC(c1ccco1)S(=O)(=O)c1ccccc1 (configuration not stated)	.	?	-10%	38	-6%	-13%
O=C(CN1CCN(S(=O)(=O)c2cc(C(F)(F)F)ccc2Cl)CC1)N1CCc2ccccc2C1	11µM*	40µM*	.	-28	?	.
CCCc1cc(=O)[nH]c(SCC(=O)Nc2cc(S(=O)(=O)N(CC)c3ccccc3)ccc2Cl)n1	-7%	.	-10%	-20	-9%	i
